In PubChem BioAssay (NCATS):
Inconclusive results are not listed. The source made the active and inactive calls. Calls follow the shape of the dose curve; as a rule, active = well fitted cell-killing curve with a large enough effect; inconclusive = small, poorly fitted or top-dose-only effect, or effect the other way; inactive = flat fitted curve, though single readings scatter. *1 amine or outer side, *2 acyl side, *3 side chain or, on linkers, in order; H or OH if unused. Where a SMILES comes first, the peptide text is derived from it. [ ]: non-standard residue; d: D form. X13 = O=C(C(CC(O)CO)O[*:1])[*:2]; NMeV = CN[CH](C(=O)O)C(C)C; NMeA = CN[CH](C)C(=O)O; βAla = NCCC(=O)O

tested on: CAOV3; assay: Primary qHTS to identify gynecologic anti-cancer compounds using libraries of approved drugs and bioactive compounds (AID 1345084); conditions: Gynecologic cancer cell panel viability, ATPlite luminescence, 48 h; series mostly up to 57.5 µM; activity change, negative = cytotoxicity: at the top concentration; also: nearly all actives have a fitted effect of over 55% in size
Text: National Center for Advancing Translational Sciences [NCATS] Assay Overview: Chemotherapeutic drug responses vary from cancer to cancer and from patient to patient. These variations could be caused by a number of factors including patient genomic background, tumor mutations, tumor heterogeneity, and aspects of drug treatment. Chemotherapeutic drug resistance is also a common issue and can lead to ineffective treatment and patient death. Here we have profiled the cell killing effects of thousands of compounds to characterize the responses in three gynecological cancers, identify cancer-selective compounds, and understand the diversity of responses to these compounds from pan-cancer suppressors to single cell line selective compounds. In this assay, we screened a 7,914 compound drug library that included approved drug and bioactive compounds in six ovarian, three cervical, and […] placental cancer cell lines using the ATPlite assay for cell viability. […] The cervical cancer cell lines included HeLa, Ca Ski, and C-33 A. The placental cancer cell lines included JEG-3. HEK 293T cells were used as the control cell line to determine the selectivity index. ATPlite is a luminescence based assay reliant on the conversion of a luciferase substrate to light in the presence of ATP. As a cytotoxic compound will suppress growth and decrease the number of cells, the concentration of ATP will decrease, and less light signal will be detected in the well.
Assay Protocol Summary: 1,000 cells in 4 uL of media were dispensed into white, solid bottom 1536-well plates using a Multidrop Combi (Thermo Scientific). The Assay plates were incubated for 16 hours at 37 C with 5% CO2 in assay plates, followed by the addition of 23 nL of DMSO or drug dissolved in DMSO. Each compound was assayed in five concentrations (0.092, 0.46, 2.3, 11.5, and 57.5 uM), using the automated Wako 1536 Pin Tool workstation and incubated at 37 C with 5% CO2 48 hours. 4 uL of ATPlite, the ATP monitoring reagent, was then added to the each well of the assay plates using the Multidrop Combi reagent dispenser followed by incubation for 15 minutes at room temperature. The resulting luminescence was measured using the ViewLux plate reader.
% is scaled to controls: 0 for no effect and ±100 for the full control effect.

Structure (SMILES) | activity change, negative = cytotoxicity
C[C@]1(OC(=O)/C=C/c2ccccc2)C[C@@H](O)[C@]2(O)C=CO[C@@H](O[C@@H]3O[C@H](CO)[C@@H](O)[C@H](O)[C@H]3O)[C@@H]21 | 18.6% [at 25.3 µM] (inactive)
CC(C)c1ccc2c(c1)C(=O)CC1C(C)(C(=O)O)CCCC21C (stereo not given) | 5.35% [at 38.5 µM] (inactive)
CC(C)=C1CC2C(CCC2(C)O)C(C)(O)CC1=O (stereo not given) | 16.8% (inactive)
O=C(O)CC1(O)C(=O)Nc2ccccc21 (stereo not given) | -2.66% (inactive)
CC/C=C\CC1C(CC(=O)O)CCC1OC1OC(CO)C(O)C(O)C1O (stereo not given) | 2.06% [at 38.5 µM] (inactive)
CCCC1=CC2=C(CO1)C(=O)C(C)(O)C(OC(=O)c1c(C)cc(OC)cc1O)C2 (stereo not given) | 7.69% [at 25.3 µM] (inactive)
CC1CCC23COC(=O)C2=CC(O)CC3C1(C)CCc1ccoc1 (stereo not given) | 7.43% [at 38.5 µM] (inactive)
C=C(CC/C=C(\C)C(=O)O)C1(O)CC=C(C)CC1 (stereo not given) | -5.33% (inactive)
CC(C)[C@@](O)(c1ccc2cc(OC(F)F)c(OC(F)F)cc2c1)c1cn[nH]n1 | 16.4% (inactive)
C=C1CC2C3(C)C(O)CC(=O)C(C)(C)C3C(O)C(OC(C)=O)C2(C)C2C(=O)OC(C)(C(=O)OC)C(=O)C12C (stereo not given) | 5.76% [at 25.3 µM] (inactive)
CC1(C)CC[C@]2(C(=O)O[C@@H]3O[C@H](CO)[C@@H](O)[C@H](O)[C@H]3O)CC[C@]3(C)C(=CCC4[C@@]5(C)CC[C@H](O[C@@H]6O[C@H](C(=O)O)[C@@H](O[C@@H]7O[C@H](CO)[C@@H](O)[C@H](O)[C@H]7O)[C@H](O)[C@H]6O)C(C)(C)C5CC[C@]43C)C2C1 (stereo not given in full) | 6.34% [at 11.6 µM] (inactive)
CCC(C)C1NC(=O)C2CCCN2C(=O)C(CC(O)CO)OC(=O)CCNC(=O)C(C)N(C)C(=O)C(C(C)C)N(C)C1=O (stereo not given) (cyclo([X13]PI[NMeV][NMeA][βAla]); configuration not given here) | -2.43% [at 25.3 µM] (inactive)
C=C(C)[C@H]1CC[C@]2(C(=O)O)CC[C@]3(C)C(CCC4[C@@]5(C)CCC(=O)C(C)(C)C5CC[C@]43C)C12 (stereo not given in full) | 2.35% [at 25.3 µM] (inactive)
C/C=C1/CC2C(=O)Nc3cc(O)c(OC)cc3C(=O)N2C1 (stereo not given) | 6.16% [at 38.5 µM] (inactive)
O=C(O)[C@H](Cc1ccccc1)Oc1ccc(-c2ccccc2)cc1 | 0.0838% (inactive)
O=C(O)/C=C/c1ccc(O[C@@H]2O[C@H](CO)[C@@H](O)[C@H](O)[C@H]2O)cc1 | -1.48% [at 38.5 µM] (inactive)
C[C@H]1CCN2C[C@]34C[C@@]5(C(=O)Nc6c5ccc5c6OC=CC(C)(C)O5)C(C)(C)C3C[C@]12C(=O)N4C (stereo not given in full) | 24.7% [at 25.3 µM] (inactive)
C=C[C@H]1[C@H](O[C@@H]2O[C@H](CO)[C@@H](O)[C@H](O)[C@H]2O)OC=C(C(=O)OC)[C@H]1CCO | 9.29% [at 38.5 µM] (inactive)
CC1OC(O[C@@H]2[C@@H](O)[C@H](OC(=O)[C@]34CCC(C)(C)C[C@H]3C3=CCC5[C@@]6(C)CC[C@H](O[C@@H]7O[C@H](C(=O)O)[C@@H](O)[C@H](O[C@@H]8OC[C@@H](O)[C@H](O)[C@H]8O)[C@H]7O[C@@H]7O[C@H](CO)[C@H](O)[C@H](O)[C@H]7O)[C@@](C)(C=O)C6CC[C@@]5(C)[C@]3(C)C[C@H]4O)O[C@H](C)[C@@H]2OC2OC(C)C(OC3OCC(O)C(O)C3O)C(O)C2O)C(O)C(O)C1O (stereo not given in full) | 7.91% [at 6.55 µM] (inactive)
O=C(NCCN1CCCC1)c1cc(-c2ccc(CN3CCOCC3)cc2)nc2ccc(F)cc12 | 8.2% [at 25.3 µM] (inactive)

Structure (SMILES) | activity change, negative = cytotoxicity
CC1(C(=O)O)CC[C@]2(C(=O)OC3OC(CO)C(O)C(O)C3O)CC[C@]3(C)C(=CCC4[C@@]5(C)CC[C@H](OC6OCC(O)C(O)C6OC6OC(CO)C(O)C(O)C6O)C(C)(C)C5CC[C@]43C)C2C1 (stereo not given in full) | -1.35% [at 11.6 µM] (inactive)
CC(C)C1NC(=O)CNC(=O)C2CCCN2C(=O)C(Cc2c[nH]c3ccccc23)NC(=O)CNC(=O)C(Cc2ccc(O)cc2)NC(=O)CNC1=O (stereo not given) (cyclo(GVGYGWP); configuration not given here) | -3.89% [at 25.3 µM] (inactive)
C=C(C)[C@@]1(O)C[C@@]2(C)C(=CC1=O)CC[C@@H](O)[C@@H]2C | 19.5% (inactive)
C[C@]1(O)CC[C@@H]2C(C(=O)O)=CO[C@@H](O[C@@H]3O[C@H](COC(=O)/C=C/c4ccc(O)c(O)c4)[C@@H](O)[C@H](O)[C@H]3O)[C@@H]21 | 3.81% [at 25.3 µM] (inactive)
COc1ccc(CCc2nc3cc(-c4c(C)noc4C)ccc3n2C[C@H](C)N2CCOCC2)cc1Cl | 0.443% (inactive)
Cc1occc(=O)c1O[C@@H]1O[C@H](COC(=O)CC(C)(O)CC(=O)O)[C@@H](O)[C@H](O)[C@H]1O (stereo not given in full) | -8.12% [at 25.3 µM] (inactive)
COc1cc2nc(=NC(=O)c3cccnc3)n3c(c2cc1OC)NCC3 | -0.0361% (inactive)
C=C(CO)C(=O)O[C@H]1C[C@@]23O[C@@H]2CC/C(=C/[C@H]2OC(=O)C(=C)[C@H]12)CO[C@H]3O | -1.96% [at 38.5 µM] (inactive)
CN(C)CCC[C@]1(c2ccc(F)cc2)OCc2cc(C#N)ccc21 | 13.5% (inactive)
CC(=O)c1c(C)cccc1O[C@@H]1O[C@H](CO)[C@@H](O)[C@H](O)[C@H]1O | 12% [at 38.5 µM] (inactive)
Cc1[nH]c2ccccc2c1CC(=O)N[C@@H](Cc1ccccc1)C(=O)N(C)c1ccccc1 | -3.25% (inactive)
C/C=C1/C[N+](C)([O-])C2Cc3c([nH]c4ccccc34)C(=O)CC1C2C(=O)OC (stereo not given) | -0.844% [at 38.5 µM] (inactive)
CC(=O)OC1C(CO)OC(O[C@H]2[C@H](OC(=O)[C@]34CCC(C)(C)C[C@H]3C3=CCC5[C@@]6(C)CC[C@H](O[C@@H]7O[C@H](C(=O)O)[C@@H](O)[C@H](O[C@@H]8OC[C@@H](O)[C@H](O)[C@H]8O)[C@H]7O[C@@H]7O[C@H](CO)[C@H](O)[C@H](O)[C@H]7O)[C@@](C)(C=O)C6CC[C@@]5(C)[C@]3(C)C[C@H]4O)O[C@H](C)[C@H](OC3OC(C)C(OC4OCC(O)C(O)C4O)C(O)C3O)[C@@H]2O)C(O)C1O (stereo not given in full) | -15% [at 6.55 µM] (inactive)
C=C1CC23CC1CCC2C12OC(=O)C(C)(C(O)C(O)C1O)C2C3C(=O)O (stereo not given) | 6.57% [at 38.5 µM] (inactive)
CC(C)=CCC/C(C)=C/CO[C@@H]1O[C@H](CO[C@@H]2OC[C@](O)(CO)[C@H]2O)[C@@H](O)[C@H](O)[C@H]1O | 22.3% [at 25.3 µM] (inactive)
CC1(C)CC[C@]2(C(=O)O)CC[C@]3(C)C(=CCC4[C@@]5(C)CC[C@H](O)C(C)(C)C5CC[C@]43C)C2C1 (stereo not given in full) | 7.42% [at 25.3 µM] (inactive)
C=C(C)[C@@H]1CC[C@]2(C(=O)O)CC[C@]3(C)[C@H](CCC4[C@@]5(C)CCC(=O)C(C)(C)C5C(O)C[C@]43C)C12 (stereo not given in full) | -1.85% [at 25.3 µM] (inactive)
COc1cc(O)cc(C)c1C(=O)O[C@H]1[C@@H](O)[C@@H](n2ccc(=O)[nH]c2=O)O[C@@H]1CO | -4.45% [at 25.3 µM] (inactive)
C[C@H]1CC[C@@]2(OC1)O[C@H]1CC3C4CC[C@H]5C[C@@H](O[C@@H]6O[C@H](CO)[C@H](O[C@@H]7O[C@H](CO)[C@@H](O)[C@H](O[C@@H]8OC[C@@H](O)[C@H](O)[C@H]8O)[C@H]7O[C@@H]7O[C@H](CO)[C@@H](O)[C@H](O)[C@H]7O)[C@H](O)[C@H]6O)[C@H](O)C[C@]5(C)C4=CC(=O)[C@]3(C)[C@H]1[C@@H]2C (stereo not given in full) | 5.57% [at 11.6 µM] (inactive)
CC(C)(C)NS(=O)(=O)c1ccc(-c2ccc3[nH]nc(N)c3c2)cc1 | -0.622% (inactive)
